In the supplement of paper PMC9588786 one finds relative cell viability data, which are given here for nine compounds.

The structures appear in SMILES notation. ± gives the standard deviation of the averaged measurements.
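Note: viability read as CCK-8 absorbance at 450 nm in cells co-exposed to the GPX4 inhibitor RSL3, relative to a 0.01% DMSO vehicle control.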

In this assay the test system is HT-1080. In words: relative cell viability with RSL3 co-treatment (fraction of control); higher = stronger protection from RSL3-induced ferroptosis (higher viability). Conditions: 10 µM.
In the case of `CCN1CCN(C(=O)Cc2ccc(Nc3ncc(F)c(Nc4ccc(C(=O)Nc5ccccc5Cl)cc4)n3)cc2)CC1` [Aurora A Inhibitor I], the relative cell viability stood at 0.473 ± 0.13.

For `Cn1cc(C2=C(c3cn(C4CCN(Cc5ccccn5)CC4)c4ccccc34)C(=O)NC2=O)c2ccccc21`, the relative cell viability was 0.807 ± 0.061.

Regarding `COc1ccc2c(c1)/C(=C/c1cnc[nH]1)C(=O)N2`, the relative cell viability was determined as 0.797 ± 0.011.

On to `CC(C)(C)c1cc(C=C(C#N)C#N)cc(C(C)(C)C)c1O` [Tyrphostin 9], for which the relative cell viability is 0.413 ± 0.021.

Regarding `COc1ccc(N(C(=O)Oc2c(C)cccc2C)c2ccnc(Nc3ccc(N4CCN(C)CC4)cc3)n2)c(OC)c1`, the relative cell viability was determined as 0.8133 ± 0.0058.

For the compound `C/C(O)=C(\C#N)C(=O)Nc1cc(Br)ccc1Br`, the relative cell viability worked out at 0.54 ± 0.085.

Turning to `O=c1[nH]c2ccc(Cl)cc2c(N[C@@H]2CN3CCC2CC3)c1-c1nc2ccccc2[nH]1`, the relative cell viability stood at 0.63 ± 0.046.

As to `CC(C)(C)c1cc(C=C(C#N)C#N)cc(Br)c1O`, the relative cell viability is 0.473 ± 0.015.

Take `Cc1ccccc1-n1c(Cn2ncc3c(N)ncnc32)nc2cccc(C)c2c1=O`: the relative cell viability turned out to be 0.727 ± 0.049.
